# From the supplement of paper PMC9942566
# ± gives the standard deviation of the averaged measurements.
# System: Serratia marcescens K904 PosmB-luxCDABE reporter (pMQ747)
# Assay: PosmB-lux reporter fold induction (RLU/OD600 relative to no-compound control), highest over Biolog concentrations; higher = stronger reporter activation
# Conditions: ΔrcsB mutant CMS5177; 4 h
# Procedure: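 Serratia marcescens K904 (wild type) or its isogenic ΔrcsB mutant, carrying the Rcs-dependent PosmB-luxCDABE reporter plasmid pMQ747, was grown in LB at OD600 0.1 in Biolog Phenotype MicroArray plates PM11-20 for 4 h at 30-32°C. Each compound is present at 3-4 proprietary concentrations (not stated); per the Fig. S1 legend the value given is the highest fold over those wells. Three independent trials.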
row,SMILES,PosmB-lux reporter fold induction
1,"CCc1cc(C(N)=S)ccn1 [ethionamide] (Biolog plate: PM17, well positions: B9-12)",0.857 ± 0.29
2,"CC(Oc1ccccc1)C(=O)N[C@@H]1C(=O)N2[C@@H]1SC(C)(C)[C@@H]2C(=O)O (stereo not given in full) [phenethicillin] (Biolog plate: PM19, well positions: F1-4)",1.15 ± 0.37
3,"CN[C@@H]1[C@H](O[C@H]2[C@H](O[C@H]3[C@H](O)[C@@H](O)[C@H](N=C(N)N)[C@@H](O)[C@@H]3N=C(N)N)O[C@@H](C)[C@]2(O)C=O)O[C@@H](CO)[C@H](O)[C@H]1O [streptomycin] (Biolog plate: PM16, well positions: E1-4)",1.98 ± 0.69
4,"CCn1cc(C(=O)O)c(=O)c2cc(F)c(N3CCNCC3)cc21 [norfloxacin] (Biolog plate: PM16, well positions: B1-4)",1.91 ± 0.65
5,"Cc1onc(-c2ccccc2)c1C(=O)N[C@@H]1C(=O)N2[C@@H]1SC(C)(C)[C@@H]2C(=O)O [Oxacillin] (Biolog plate: PM12, well positions: B1-4)",1.31 ± 0.52
6,"[Cl][Mn][Cl] [Manganese chloride] (Biolog plate: PM13, well positions: G5-8)",1.41 ± 0.043
7,"NCC(=O)NO [glycine hydroxamate] (Biolog plate: PM16, well positions: H1-4)",2.02 ± 0.63
8,"CCCCCCCC[N+](C)(CCCCCCCC)CCCCCCCC [methyltrioctyl-ammonium chloride] (Biolog plate: PM19, well positions: B1-4)",2.23 ± 1.5
9,"NC(=O)NO [Hydroxyurea] (Biolog plate: PM15, well positions: H5-8)",13.9 ± 5.4
10,"CCn1cc(C(=O)O)c(=O)c2cc(F)c(N3CCNC(C)C3)c(F)c21 (stereo not given) [Lomefloxacin] (Biolog plate: PM11, well positions: B9-12)",1.19 ± 0.24
11,"Cc1cc(NS(=O)(=O)c2ccc(N)cc2)no1 [Sulfa-methoxazole] (Biolog plate: PM12, well positions: G5-8)",1.9 ± 1.2
12,"CO/N=C(\C(=O)N[C@@H]1C(=O)N2C(C(=O)O)=C(COC(C)=O)CS[C@H]12)c1csc(N)n1 [cefotaxime] (Biolog plate: PM16, well positions: A2-4)",1.11 ± 0.047
13,"CN(C)[C@@H]1C(O)=C(C(N)=O)C(=O)[C@@]2(O)C(O)=C3C(=O)c4c(O)ccc(Cl)c4[C@@H](O)[C@H]3C[C@@H]12 [Demeclocycline] (Biolog plate: PM11, well positions: D5-8)",1.59 ± 0.14
14,"CN(C)CCCN1c2ccccc2Sc2ccc(Cl)cc21 [chlorpromazine] (Biolog plate: PM17, well positions: D9-12)",1.63 ± 0.49
15,"O=C1CN(/N=C/c2ccc([N+](=O)[O-])o2)C(=O)N1 [Nitrofurantoin] (Biolog plate: PM14, well positions: E5-8)",1.19 ± 0.084
16,"CCn1cc(C(=O)O)c(=O)c2cc(F)c(N3CCNCC3)nc21 [Enoxacin] (Biolog plate: PM11, well positions: E5-8)",1.45 ± 0.3
17,"COc1cc(Cc2cnc(N)nc2N)cc(OC)c1OC [trimethoprim] (Biolog plate: PM16, well positions: B9-12)",8.21 ± 3.9
18,"CC1(C)S[C@@H]2[C@H](NC(=O)C(C(=O)O)c3ccccc3)C(=O)N2[C@H]1C(=O)O (stereo not given in full) [Carbenicillin] (Biolog plate: PM12, well positions: A9-12)",1.03 ± 0.29
19,"CN[C@@H]1[C@@H](O[C@H]2O[C@H](CO)[C@@H](N)[C@H](O)[C@H]2O)OC2C[C@@H](N)[C@@H](O[C@H]3[C@H](O)[C@@H](O)[C@H](N)C[C@@H]3N)OC2[C@@H]1O (stereo not given in full) [apramycin] (Biolog plate: PM20, well positions: A5-8)",1.48 ± 0.21
20,"CO[C@@]1(NC(=O)C(C(=O)O)c2ccc(O)cc2)C(=O)N2C(C(=O)O)=C(CSc3nnnn3C)CO[C@@H]21 (stereo not given in full) [Moxalactam] (Biolog plate: PM13, well positions: H5-8)",1.94 ± 0.81

row,SMILES,PosmB-lux reporter fold induction
1,"CN(C)c1ccc(C(=C2C=CC(=[N+](C)C)C=C2)c2ccc(N(C)C)cc2)cc1 [crystal violet] (Biolog plate: PM20, well positions: E1-4)",1.24 ± 0.17
2,"S=c1nc[nH]c2nc[nH]c12 [6-Mercapto-purine] (Biolog plate: PM13, well positions: C1-4)",1.22 ± 0.54
3,"C/C=C/C=C/C(=O)O [sorbic acid] (Biolog plate: PM16, well positions: H9-12)",4.84 ± 2.9
4,"CCC[C@@H]1C[C@@H](C(=O)N[C@@H]([C@H]2O[C@H](SC)[C@H](O)[C@@H](O)[C@H]2O)[C@@H](C)O)N(C)C1 [Lincomycin] (Biolog plate: PM11, well positions: A9-12)",2.28 ± 0.49
5,"CC(=O)O[C@H]1C[C@@]2(C)[C@@H](C[C@@H](O)[C@H]3[C@@]4(C)CC[C@@H](O)[C@@H](C)[C@@H]4CC[C@@]32C)/C1=C(\CCC=C(C)C)C(=O)O [Fusidic acid] (Biolog plate: PM15, well positions: C5-8)",1.43 ± 0.16
6,"O=c1ccc2ccccc2o1 [coumarin] (Biolog plate: PM19, well positions: A9-12)",0.853 ± 0.16
7,"CCN(CC)CCOC(=O)c1ccc(N)cc1 [Procaine] (Biolog plate: PM15, well positions: A2-4)",1.04 ± 0.067
8,"CCN1CCN(C(=O)N[C@@H](C(=O)N[C@@H]2C(=O)N3[C@@H]2SC(C)(C)[C@@H]3C(=O)O)c2ccccc2)C(=O)C1=O [Piperacillin] (Biolog plate: PM14, well positions: F5-8)",1.2 ± 0.13
9,"CC(C(=O)O)c1cccc(C(=O)c2ccccc2)c1 (stereo not given) [ketoprofen (an NSAID)] (Biolog plate: PM18, well positions: A2-4)",1 ± 0.37
10,"CCCCCCCCCCCC[N+](C)(C)CCOc1ccccc1 [Domiphen bromide] (Biolog plate: PM15, well positions: D5-8)",2.39 ± 0.17
11,"CN[C@H](CC(C)C)C(=O)N[C@H]1C(=O)N[C@@H](CC(N)=O)C(=O)N[C@H]2C(=O)N[C@H]3C(=O)N[C@H](C(=O)N[C@H](C(=O)O)c4cc(O)cc(O)c4-c4cc3ccc4O)[C@H](O)c3ccc(c(Cl)c3)Oc3cc2cc(c3O[C@@H]2O[C@H](CO)[C@@H](O)[C@H](O)[C@H]2O[C@H]2C[C@](C)(N)[C@H](O)[C@H](C)O2)Oc2ccc(cc2Cl)[C@H]1O [Vancomycin] (Biolog plate: PM12, well positions: C5-8)",1.21 ± 0.36
12,"Nc1ccc(S(=O)(=O)Nc2ncccn2)cc1 [Sulfadiazine] (Biolog plate: PM12, well positions: E5-8)",1.84 ± 0.29
13,"CC(=O)OCC1=C(C(=O)O)N2C(=O)[C@@H](NC(=O)Cc3cccs3)[C@H]2SC1 [Cephalothin] (Biolog plate: PM11, well positions: H1-4)",1.37 ± 0.15
14,"NC(CO)C(=O)NO (racemic) [D,L-Serine hydroxamate] (Biolog plate: PM12, well positions: C9-12)",1.74 ± 1.6
15,"Nc1ncn([C@@H]2O[C@H](CO)[C@@H](O)[C@H]2O)c(=O)n1 [5-azacytidine] (Biolog plate: PM16, well positions: E5-8)",2.23 ± 0.64
16,"Nc1ccn(C2OC(CO)C(O)C2O)c(=O)n1 [Cytosine-1-beta-D-arabino-furanoside] (Biolog plate: PM13, well positions: E1-4)",1.91 ± 0.42
17,"O=P(O)(O)OP(=O)(O)O [sodium pyrophosphate decahydrate] (Biolog plate: PM18, well positions: A5-8)",0.615 ± 0.16
18,"CN(C)c1ccc(O)c2c1C[C@H]1C[C@H]3[C@H](N(C)C)C(O)=C(C(N)=O)C(=O)[C@@]3(O)C(O)=C1C2=O [Minocycline] (Biolog plate: PM11, well positions: C9-12)",1.8 ± 0.42
19,"CCn1cc(C(=O)O)c(=O)c2cnc(N3CCNCC3)nc21 [pipemidic acid] (Biolog plate: PM18, well positions: B5-8)",1.91 ± 0.5
20,"CN[C@@H]1[C@@H](O)[C@@H](O[C@@H]2[C@@H](O)[C@H](O[C@H]3OC(CN)=CC[C@H]3N)[C@@H](N)C[C@H]2N)OC[C@]1(C)O [Sisomicin] (Biolog plate: PM12, well positions: D1-4)",1.29 ± 0.5
